In PubChem BioAssay AID1159580 (chemical genetic matrix, 2015):
About 2,000 (36%) of roughly 5,500 compounds were called active. Roughly 18% stayed inconclusive and do not appear here. Cut-off read from the data, not from the text of the source: active = normalized growth mostly below about 0.91 (no sharp cut-off); inconclusive = no clear call, values can overlap the other calls; inactive = mostly above about 0.92. This is one part of the list.

Assay: chemical genetic growth profiling, strain panel (AID 1159580);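 note: tested at 20 µM; growth read once vehicle control cultures reached saturation at 30 °C; 1 = growth at the plate median or of vehicle wells; lower values mean less growth of the strain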
Conditions: growth OD

Measured: normalized growth

CC(=O)O[C@@H]1CC2C(C)(C)C(=O)C=C[C@]2(C)C2CC[C@@]3(C)[C@H](c4ccoc4)OC(=O)[C@H]4O[C@]43[C@@]21C (stereo partly drawn)
inactive: S. cerevisiae deletion strains, locus YJR066W, strain TOR1, stronger effect = lower value 0.932 | S. cerevisiae deletion strains, locus YKL009W, strain mrt4, stronger effect = lower value 1.07 | S. cerevisiae deletion strains, locus YKL068W, stronger effect = lower value 1 | S. cerevisiae deletion strains, locus YKL085W, strain MDH1 (second series), stronger effect = lower value 1.03 | S. cerevisiae deletion strains, locus YKL085W, strain MDH1, stronger effect = lower value 1.03 | S. cerevisiae deletion strains, locus YKL160W, strain elf1, stronger effect = lower value 1.02 | S. cerevisiae deletion strains, locus YKR001C, strain vps1, stronger effect = lower value 0.975 | S. cerevisiae deletion strains, locus YKR026C, strain gcn3, stronger effect = lower value 0.985 | S. cerevisiae deletion strains, locus YKR091W, strain srl3, stronger effect = lower value 1 | S. cerevisiae deletion strains, locus YLL001W, strain dnm1, stronger effect = lower value 0.972 | S. cerevisiae deletion strains, locus YLL026W, stronger effect = lower value 1.01 | S. cerevisiae deletion strains, locus YLL041C, strain sdh2, stronger effect = lower value 0.992 | S. cerevisiae deletion strains, locus YLR027C, strain aat2, stronger effect = lower value 1.02 | S. cerevisiae deletion strains, locus YLR039C, strain RIC1, stronger effect = lower value 0.877 | S. cerevisiae deletion strains, locus YLR058C, strain SHM2, stronger effect = lower value 1 | S. cerevisiae deletion strains, locus YLR102C, strain apc9, stronger effect = lower value 0.993 | S. cerevisiae deletion strains, locus YLR113W, strain HOG1, stronger effect = lower value 0.987 | S. cerevisiae deletion strains, locus YLR221C, strain rsa3, stronger effect = lower value 0.989 | S. cerevisiae deletion strains, locus YLR258W, strain gsy2, stronger effect = lower value 1.01 | S. cerevisiae deletion strains, locus YLR262C, strain YPT6 (second series), stronger effect = lower value 0.927 | S. cerevisiae deletion strains, locus YLR262C, strain YPT6, stronger effect = lower value 0.962 | S. cerevisiae deletion strains, locus YLR268W, strain sec22, stronger effect = lower value 1 | S. cerevisiae deletion strains, locus YLR320W, strain mms22, stronger effect = lower value 0.954 | S. cerevisiae deletion strains, locus YLR330W, strain CHS5, stronger effect = lower value 1.01 | S. cerevisiae deletion strains, locus YLR342W, strain FKS1 (second series), stronger effect = lower value 0.966 | S. cerevisiae deletion strains, locus YLR342W, strain FKS1, stronger effect = lower value 1.01 | S. cerevisiae deletion strains, locus YLR357W, strain rsc2, stronger effect = lower value 1.12 | S. cerevisiae deletion strains, locus YLR370C, strain arc18, stronger effect = lower value 1 | S. cerevisiae deletion strains, locus YLR371W, strain rom2, stronger effect = lower value 0.989 | S. cerevisiae deletion strains, locus YLR384C, strain iki3, stronger effect = lower value 1.02 | S. cerevisiae deletion strains, locus YLR418C, strain cdc73, stronger effect = lower value 1.04 | S. cerevisiae deletion strains, locus YML016C, strain PPZ1, stronger effect = lower value 0.999 | S. cerevisiae deletion strains, locus YML032C, strain rad52, stronger effect = lower value 0.993 | S. cerevisiae deletion strains, locus YML120C, strain ndi1, stronger effect = lower value 0.965 | S. cerevisiae deletion strains, locus YML124C, strain tub3, stronger effect = lower value 0.979 | S. cerevisiae deletion strains, locus YMR058W, strain fet3, stronger effect = lower value 0.983 | S. cerevisiae deletion strains, locus YMR078C, strain ctf18, stronger effect = lower value 0.983 | S. cerevisiae deletion strains, locus YMR125W, strain sto1, stronger effect = lower value 1.07 | S. cerevisiae deletion strains, locus YMR129W, stronger effect = lower value 1 | S. cerevisiae deletion strains, locus YMR205C, strain PFK2, stronger effect = lower value 0.981 | S. cerevisiae deletion strains, locus YMR223W, strain ubp8, stronger effect = lower value 1 | S. cerevisiae deletion strains, locus YMR231W, strain pep5, stronger effect = lower value 1.01 | S. cerevisiae deletion strains, locus YMR263W, strain SAP30, stronger effect = lower value 0.993 | S. cerevisiae deletion strains, locus YMR307W, strain GAS1, stronger effect = lower value 0.918 | S. cerevisiae deletion strains, locus YNL067W, strain RPL9B, stronger effect = lower value 1.01 | S. cerevisiae deletion strains, locus YNL071W, strain lat1, stronger effect = lower value 1 | S. cerevisiae deletion strains, locus YNL183C, strain NPR1, stronger effect = lower value 0.943 | S. cerevisiae deletion strains, locus YNL209W, strain ssb2, stronger effect = lower value 1.01 | S. cerevisiae deletion strains, locus YNL233W, strain BNI4, stronger effect = lower value 1.02 | S. cerevisiae deletion strains, locus YNL248C, strain rpa49, stronger effect = lower value 1.06 | S. cerevisiae deletion strains, locus YNL250W, strain rad50, stronger effect = lower value 1.01 | S. cerevisiae deletion strains, locus YNL271C, strain bni1, stronger effect = lower value 1 | S. cerevisiae deletion strains, locus YNL298W, strain CLA4, stronger effect = lower value 1 | S. cerevisiae deletion strains, locus YNL307C, strain MCK1, stronger effect = lower value 0.989 | S. cerevisiae deletion strains, locus YNL322C, strain KRE1 (second series), stronger effect = lower value 1.01 | S. cerevisiae deletion strains, locus YNL322C, strain KRE1, stronger effect = lower value 1 | S. cerevisiae deletion strains, locus YNR049C, strain mso1, stronger effect = lower value 1.01 | S. cerevisiae deletion strains, locus YNR052C, strain pop2, stronger effect = lower value 0.981 | S. cerevisiae deletion strains, locus YOL006C, strain TOP1, stronger effect = lower value 1.01 | S. cerevisiae deletion strains, locus YOL012C, strain htz1 0.906 | S. cerevisiae deletion strains, locus YOL147C, strain pex11, stronger effect = lower value 0.988 | S. cerevisiae deletion strains, locus YOR001W, strain rrp6, stronger effect = lower value 0.976 | S. cerevisiae deletion strains, locus YOR061W, strain CKA2, stronger effect = lower value 0.997 | S. cerevisiae deletion strains, locus YOR069W, strain VPS5, stronger effect = lower value 1 | S. cerevisiae deletion strains, locus YOR070C, strain gyp1, stronger effect = lower value 1.01 | S. cerevisiae deletion strains, locus YOR080W, strain dia2, stronger effect = lower value 0.996 | S. cerevisiae deletion strains, locus YOR083W, strain WHI5, stronger effect = lower value 0.98 | S. cerevisiae deletion strains, locus YOR106W, strain vam3, stronger effect = lower value 1.03 | S. cerevisiae deletion strains, locus YOR136W, strain idh2, stronger effect = lower value 1.01 | S. cerevisiae deletion strains, locus YOR144C, strain elg1, stronger effect = lower value 0.979 | S. cerevisiae deletion strains, locus YOR184W, strain ser1, stronger effect = lower value 1.02 | S. cerevisiae deletion strains, locus YOR231W, strain MKK1, stronger effect = lower value 0.998 | S. cerevisiae deletion strains, locus YOR265W, strain rbl2, stronger effect = lower value 1.01 | S. cerevisiae deletion strains, locus YOR270C, strain vph1, stronger effect = lower value 0.896 | S. cerevisiae deletion strains, locus YOR290C, strain snf2, stronger effect = lower value 1.02 | S. cerevisiae deletion strains, locus YOR316C, strain cot1, stronger effect = lower value 0.987 | S. cerevisiae deletion strains, locus YPL051W, strain arl3, stronger effect = lower value 1.02 | S. cerevisiae deletion strains, locus YPL078C, strain atp4, stronger effect = lower value 1.01 | S. cerevisiae deletion strains, locus YPL106C, strain sse1, stronger effect = lower value 1.05 | S. cerevisiae deletion strains, locus YPL240C, strain hsp82, stronger effect = lower value 0.997 | S. cerevisiae deletion strains, locus YPL241C, strain CIN2, stronger effect = lower value 0.992 | S. cerevisiae deletion strains, locus YPL256C, strain CLN2, stronger effect = lower value 0.997 | S. cerevisiae deletion strains, locus YPR119W, strain clb2, stronger effect = lower value 0.981 | S. cerevisiae deletion strains, locus YPR141C, strain kar3, stronger effect = lower value 1.01 | S. cerevisiae deletion strains, locus YPR163C, strain tif3, stronger effect = lower value 0.984 | S. cerevisiae deletion strains, locus YPR167C, strain met16, stronger effect = lower value 1 | S. cerevisiae deletion strains, strain wtn01, stronger effect = lower value 1.01 | S. cerevisiae strains, strain wild type, stronger effect = lower value 1
